PLAP activator = activates human placental alkaline phosphatase; 96,000 compounds, 1.2% hits; P05187; activation fold at 20 µM; purified PLAP enzyme, luminescent substrate read-out; stronger effect = higher value; in the data active means activation fold above about 2
Target sequence (P05187 whole entry, looked up): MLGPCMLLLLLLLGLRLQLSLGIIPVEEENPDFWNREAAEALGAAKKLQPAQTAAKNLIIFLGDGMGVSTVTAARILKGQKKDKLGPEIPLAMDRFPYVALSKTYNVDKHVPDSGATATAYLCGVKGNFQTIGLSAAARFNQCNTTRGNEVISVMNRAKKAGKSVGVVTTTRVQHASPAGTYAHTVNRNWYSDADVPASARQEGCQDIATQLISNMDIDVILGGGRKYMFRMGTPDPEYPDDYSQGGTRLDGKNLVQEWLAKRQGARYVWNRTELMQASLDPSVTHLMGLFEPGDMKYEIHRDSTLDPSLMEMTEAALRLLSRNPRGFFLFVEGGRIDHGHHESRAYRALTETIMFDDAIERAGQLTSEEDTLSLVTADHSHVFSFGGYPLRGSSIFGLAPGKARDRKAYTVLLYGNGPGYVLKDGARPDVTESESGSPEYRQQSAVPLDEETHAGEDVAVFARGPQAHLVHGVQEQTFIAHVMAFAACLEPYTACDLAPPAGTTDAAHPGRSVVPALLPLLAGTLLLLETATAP
E-sel TNF inh = TNF alpha driven E-selectin expression inhibition | AID 1246 | inhibition, % at 2 µM | HUVEC TNFa-induced E-selectin immunofluorescence, high content | 120,000 compounds, 0.71% hits;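 active means inhibition above the batch mean plus 3 SD, and confirmed as a hit on visual image review, cut at about 43% in these data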;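 further: 0% = TNF-stimulated DMSO wells and 100% = unstimulated control wells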
F-actin modifier = alters cytoskeleton assembly in HUVEC cells | inhibition, % at 2 µM | AID 836 | HUVEC TNFa F-actin phalloidin imaging, high content | 91,000 compounds, 0.18% hits;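 active means inhibition above the batch mean plus 3 SD and confirmed as a hit by visual image inspection, cut at about 30% in these data, passing the limit was not always enough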
TNFa cytotox = HUVEC cytotoxicity counter-screen, TNF alpha stimulated; cell count reduction, % at 2 µM; AID 848; HUVEC TNFalpha-stimulated, Hoechst cell count, imaging; 93,000 compounds, 0.17% hits;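 active means cell count reduction exceeding the screen mean by over 5 SD, scaled to untreated wells per plate, cut at about 78% in these data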;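 further: cells counted after 24 h of TNF alpha exposure following the 1 h pretreatment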
VCAM1 TNFa inh = reduces TNF alpha induced VCAM1 expression in HUVEC; inhibition, % at 2 µM; AID 802; HUVEC TNFa-induced VCAM-1 immunofluorescence, high-content imaging; 95,000 compounds, 0.48% hits;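 active means inhibition above the batch mean plus 3 SD, with images confirmed as a hit by eye, cut at about 37% in these data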;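 further: 0% = TNF-stimulated DMSO wells and 100% = unstimulated control wells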
* = called active by the depositor; nt = no result shown. The list is not random: actives were taken first. Their share in the collection is about 2%.

SMILES	PLAP activator	E-sel TNF inh	F-actin modifier	TNFa cytotox	VCAM1 TNFa inh
CC(C)CCNC(=O)CN(C(=O)Cn1nnc(-c2ccccc2F)n1)c1cccc2c1CCCC2	2.6*	4	18	-25	10
O=C(c1ccc(F)cc1)c1cn[nH]c1-c1ccccc1O	2.5*	nt	15	-12	-1
CCOc1ccc2nc(Nc3nc(CSc4nnnn4-c4ccccc4)cc(=O)[nH]3)nc(C)c2c1	2.5*	nt	12	31	3
CSc1ncccc1C(=O)OCC(=O)NCc1ccc2c(c1)OCO2	nt	-24	nt	nt	nt
CCc1ccc(S(=O)(=O)NCc2cn3cccc(C)c3n2)s1	1.7	-5	-11	-25	-8
O=C(Oc1csc(=S)n1C(=O)c1ccccc1)c1ccccc1	1	-2	-71	86*	98*
Cc1cc(C)nc(NC2=NCC(=O)N2c2ccc3c(c2)OCCO3)n1	2*	4	-4	6	3
CCOC(=O)C1C(=O)Nc2nc3ccccc3n2C1C(C)C (centres undefined)	1.3	-3	-32	nt	nt
O=C(Nc1cc(=O)[nH]c2ncnn12)c1ccccc1	1	-6	-16	-6	3
Cn1nc(C(F)(F)F)c(C(=O)Nc2ccc(F)cc2F)c1Sc1ccc(C(F)(F)F)cc1	1	1	63*	1	-6
Cc1ccc(C(=O)CSc2nsc(C)c2C#N)cc1	0.8	22	74*	-10	1
COc1cccc(-c2nn(C)c3sc(C(=O)NCc4ccc5c(c4)OCO5)cc23)c1	2.2*	nt	2	-30	14
COC(=O)C1=C(N)Oc2cc(C)n(CCc3ccccc3)c(=O)c2C1c1cccnc1 (centres undefined)	2*	0	14	17	19
CSc1ccc(-c2cc(=O)c3ccccc3o2)cc1	1.2	18	-3	-20	24
O=C(COC(=O)c1ccc(Cl)cc1O)NC(=O)C1CCCCC1	nt	46	nt	nt	nt
Cc1noc(C)c1S(=O)(=O)N1CCCCC1	0.8	-2	nt	-14	1
O=C(Nc1nccs1)c1cccc(N2C(=O)c3cccc4c([N+](=O)[O-])ccc(c34)C2=O)c1	1.2	-13	-6	-1	62*
O=C(NCc1ccccc1)NC1(C(=O)N2CCN3CCCC3C2)CCCCC1 (centres undefined)	nt	nt	-9	-4	1
Nc1c(C(=O)NCc2ccc(Cl)cc2)sc2nc3c(c(C(F)(F)F)c12)CCC3	1.2	65*	-35	14	-6
CC(=O)Nc1sc(NC(=O)c2ccc(C)cc2)nc1-c1cccs1	nt	-18	-11	16	15
COc1ccccc1NC(=O)c1ccc(S(=O)(=O)N2CCCC2)cc1	0.8	100*	-1	-26	7
CCC(CO)n1c(SCc2cc(=O)oc3cc(C)ccc23)nc2ccccc2c1=O (centres undefined)	2.7*	18	-14	5	-6
C=CCNC(=S)NNC(=O)CCC(O)CCCCC (centres undefined)	2.4*	-53	-4	-10	-18
Cc1nc(S(=O)(=O)N(C)Cc2ccccc2)c(C#N)c(C)c1Cl	0.8	-7	-48	92*	78*
Nc1c(C(=O)NC2CCCC2)c2nc3ccccc3nc2n1/N=C/c1ccco1	1.5	-3	2	-12	5
SMILES	PLAP activator	E-sel TNF inh	F-actin modifier	TNFa cytotox	VCAM1 TNFa inh
Cc1ccc(Cn2nnc3c(=O)[nH]c(C(=O)NCc4ccco4)nc32)cc1	2*	-3	nt	nt	nt
Cc1ccc(OCCSc2nc(NC(C)C)nc(NC(C)C)n2)cc1	nt	-1	nt	nt	nt
CC(C)(C)NC(=O)C1N(c2cccnc2)C(=O)C2C(C(=O)Nc3ccccc3F)C3(C)C=CC21O3 (centres undefined)	1.1	-14	72*	-10	-4
O=C(COC(=O)c1ccc(S(=O)(=O)N2CCOCC2)cc1)NC1CCCCCC1	0.8	8	35	-8	-15
Cc1nnc(SCc2cn3ccsc3n2)n(N)c1=O	0.9	-14	31	82*	62*
COc1ccc(C(=O)NCCCn2ccnc2)cc1	1	nt	-27	-28	11
O=C(O)C(=O)/C(=C\c1cccc2ccccc12)c1ccc2ccccc2n1	1	2	-11	-13	3
Cc1ccc(C(=O)C[n+]2cc(Br)cc(Br)c2)cc1[N+](=O)[O-]	nt	-15	nt	nt	nt
COc1ccccc1N(CC(=O)N/N=C(\C)c1cccc(Br)c1)S(C)(=O)=O	nt	-15	nt	nt	nt
COc1ccc(S(=O)(=O)N(CC(=O)O)c2ccccn2)cc1	1.1	5	-16	-7	10
CCOC(=O)Nc1nc(-c2ccccc2)c(C(=O)c2ccccc2)s1	1.1	-8	0	58	78*
Cn1c(Cc2ccccc2)nnc1SCC(=O)c1cccs1	1.1	24	2	-9	-14
N#CCC(=O)Nc1ccc(C(=O)NCc2ccccn2)cc1	nt	-34	nt	nt	nt
Cc1nc(N(C)Cc2ccccc2)c2nnn(Cc3ccccc3)c2n1	1.7	19	-1	-5	-1
Cc1nc2ccccc2c(=O)n1/N=C/c1ccc(O)cc1	0.9	66*	48	-7	4
Cc1ccc(NC(=S)NNC(=O)c2ccccc2OC(F)F)cc1	1.8	-18	-4	2	22
CN1CCc2c(c3c(n2C)CCN(C)[C@H]3c2ccccc2F)[C@@H]1c1ccccc1F	1.3	-62	-9	-1	2
O=C(/C=C/c1ccc2c(c1)OCO2)Nc1nc2ccccc2s1	nt	62*	nt	nt	nt
O=c1cc(-c2ccc(F)cc2)oc2ccccc12	nt	44*	4	-31	14
CCOC(=O)N1CCN(C(=O)CCCn2c(=S)[nH]c3ccccc3c2=O)CC1	1.4	-5	-1	16	19
CC(=O)C1=C(C)Nc2ncnn2C1c1ccc(Cl)cc1 (centres undefined)	0.9	8	9	-35	9
Cc1noc(C)c1S(=O)(=O)N1CCN(C(c2ccccc2)c2ccc(Cl)cc2)CC1 (centres undefined)	1.2	nt	27	86*	-16
CSc1nnc(-c2sccc2OCc2ccc(C)cc2)n1C	0.9	15	14	-1	18
COc1ccc(-c2cc(=O)[nH][nH]2)cc1OC	2.2*	0	3	-13	13
c1ccc(-n2c(Sc3cnccn3)nnc2-c2cccs2)cc1	0.9	63*	-12	9	-3
O=C(Nc1cc(=O)[nH]c2ncnn12)c1ccc(Cl)cc1Cl	1	62*	17	-9	12
Cc1ccc2nc(-c3ccc(NS(C)(=O)=O)cc3)cc(-c3ccccc3)c2c1	1.4	-9	10	nt	6
O=c1c(Br)c(N2CCCCC2)cnn1-c1ccccc1	nt	-15	nt	nt	nt
Cn1c(Cc2ccc3c(c2)OCO3)nnc1SCC(=O)NC1CCCC1	nt	20	nt	nt	nt
COCC(C)n1c(C)cc(C(=O)COC(=O)CN=C2NS(=O)(=O)c3ccccc32)c1C (centres undefined)	nt	16	nt	nt	nt
